Results published in PubChem BioAssay AID1117361 (Southern Research Institute, 2015).
The whole screen tested about 3,600 compounds, of which about 900 (25%) were called active. No rule for the calls is given here. These entries were drawn from the full list. A call without a number means that no potency is given here. Potency and affinity values are given separately.

Biological target: Protein Tat (Human immunodeficiency virus type 1 group M subtype B (isolate HXB2)) (UniProt P04608)
Experiment: HIV-1 Tat–TAR interaction blockers – biochemical, fluorescence polarization, FAM-labeled TAR RNA, counter-screen for Vif-APOBEC3G degradation inhibitor project, dose response (AID 1117361)
Settings: Tat-TAR RNA binding; series mostly up to 100 µM

Compound | outcome
COc1ccc(NC2=NC(C)(CO)CS2)cc1 (configuration not stated) | inactive
COc1ccc(Nc2nc3ccccc3nc2-n2nc(C)cc2C)cc1 | inactive
CCOC(=O)C(C(=O)OCC)C(CC(=O)C1CC1)c1ccccc1 (configuration not stated) | inactive
O=C(O)/C=C/C(=O)NNc1ncnc2ccccc12 | inactive
CCCCCCCCNc1ncnc2ccccc12 | inactive
O=C(CSc1nnc(CNC(=O)c2ccccc2F)o1)c1ccccc1 | inactive
CCc1ccccc1NC(=O)c1cc2ncc(Br)cn2n1 | inactive
COc1ccc(Br)c(C(=O)NC(C)(C)CO)c1 | inactive
O=[N+]([O-])c1ccc2c([N+](=O)[O-])ccc3c2c1CC3 | inactive
CCC(=O)Nc1cccc(-c2nc3ccccc3c(=O)o2)c1 | inactive
O=C(O)CSCc1c(F)cccc1Cl | inactive
CC(C(=O)NCC1CCCCC1)N(C)Cc1ccc(Br)cc1 (configuration not stated) | inactive
O=S(=O)(O)c1cccc2c(N=Nc3ccc(O)c4ncccc34)cccc12 | inactive
O=C(c1ccccc1)c1ccc(OC(=O)N2CCOCC2)cc1 | inactive
CCOC(=O)C1CCN(C(=O)c2ccc3snnc3c2)CC1 | inactive
O=C(c1ccc(-n2cnnn2)cc1)N1CCOCC1 | inactive
CCC(CC)C(=O)Nc1cccc(C(=O)N2CCOCC2)c1 | inactive
CCOC(=O)N1CCN(C(=O)c2ccc(NC(=O)c3ccc(C)cc3)cc2)CC1 | inactive
O=C(Nc1cccc(S(=O)(=O)N2CCCCC2)c1)c1ccc2c(=O)n3c(nc2c1)CCCCC3 | inactive
CC(C)CCNC(=O)c1ccc2c(SCC(=O)O)c3c(nc2c1)CCC3 | inactive
O=C(NNC(=O)c1ccccc1-n1cccc1)c1ccc(Cl)c(Cl)c1 | inactive
CC(C)(C)NC(=O)c1cnn2c1NC(c1ccc(F)cc1)CC2C(F)(F)F (configuration not stated) | inactive
CN(C)C=NC(=O)/C(C#N)=C1\CCc2ccccc2N1 | inactive
Nn1c(SCC(=O)NCCc2ccc(F)cc2)nnc1C1CCCCC1 | inactive

Compound | outcome
COc1ccccc1CNC(=O)CCS(=O)(=O)c1ccc2c(c1)CCCN2C(C)=O | inactive
CCOC(=O)Nc1ccc2c(CN3C(=O)NC4(CCCC4)C3=O)cc(=O)oc2c1 | inactive
Cc1ccc(N(CN2C(=O)C3CC=CCC3C2=O)C(=O)c2ccco2)cc1Cl (configuration not stated) | inactive
CCc1[nH]nc2c1C1(CCN(C(=O)OCc3ccccc3)CC1)C(C#N)=C(N)O2 | inactive
Cc1[nH]c2ccccc2c1Cc1nnc(SCc2ccccc2)o1 | inactive
Cn1cc(CN2CCN(CCO)CC2)c(-c2ccc(Oc3ccccc3)cc2)n1 | inactive
CCc1c(O)nc(N2CCN(Cc3ccccc3)CC2)[nH]c1=O | inactive
O=c1ccccn1Cc1c(F)cccc1Cl | inactive
CCOC(=O)c1cnc(-c2ccccc2)nc1Oc1ccc(C)cc1 | inactive
CCOC(=O)Cn1c(=O)n(CC(=O)OCC)c2ccccc21 | inactive
CCOc1ccc(-n2c(C)nc(O)c2N=Nc2ccccc2)cc1 | inactive
CCOc1ccccc1NC(=O)Cn1c(-c2ccc(Cl)cc2)noc1=O | inactive
CCOc1ccccc1CNC(=O)Cn1c(=O)oc2ccccc21 | inactive
CCOc1ccc(C(=O)N2CCCN(C(=O)c3ccc(OCC)cc3)CC2)cc1 | inactive
Cc1sc(NC(=O)CN2CCOCC2)nc1-c1ccc2c(c1)CCN2S(=O)(=O)c1ccccc1 | inactive
COc1ccccc1NC(=O)COC(=O)c1c(NC(C)=O)sc(C)c1C | inactive
CCOc1ccc(-n2c(SC)nc3c(c2=O)SCC3)cc1 | inactive
CC(C)Oc1ccc(CNCC2(O)CCOC(C)(C)C2)cc1 (configuration not stated) | inactive
Cc1sc(NC(=O)CSc2nnnn2C(C)C)c(C#N)c1C | inactive
CNc1sc(C(=O)c2cccs2)c(N)c1-c1nc2ccccc2s1 | inactive
COCCNC(=O)CN1C(=O)CSc2ncccc21 | inactive
CC(=O)OC1OCCOC1NC(=S)Nc1ccc(C)cc1 (configuration not stated) | inactive
COc1ccc(OCc2nnc3n2N=C(c2ccc(OC)cc2)CS3)cc1 | inactive
CCn1c(SCC(=O)c2ccc(F)cc2)nnc1-c1ccoc1C | inactive

Compound | outcome
COC(=O)CSc1nnc(-c2ccccc2OC)n1-c1ccc(C)cc1 | inactive
CCCCOc1ccccc1C1NC(=O)NC(C)=C1C(=O)OCc1ccco1 (configuration not stated) | inactive
COc1ccc(C(=O)O)cc1S(=O)(=O)N1CCCc2ccccc21 | inactive
CCOc1cc(C)c(Cl)cc1S(=O)(=O)NCc1ccco1 | inactive
Oc1cc2c(cc1O)[C@@H](c1ccccc1)CNCC2 | inactive
CC1CCc2cc(F)ccc2N1C(=O)CSc1nnc(-c2cccs2)n1C (configuration not stated) | inactive
CCOc1cc(S(=O)(=O)NCc2ccccn2)c(C)cc1C | inactive
O=C(Cn1nnc(-c2ccccc2-n2cnnn2)n1)c1ccccc1 | inactive
O=C(CN1C(=O)/C(=C\c2cccs2)SC1=S)Nc1cccc(C(=O)O)c1 | inactive
C=CCOc1ccc(/C=C2\SC(=S)N(CCC(=O)O)C2=O)cc1 | inactive
CC(=O)O/N=C/c1c(N2CCOCC2)n(C)c2ccccc12 | inactive
CCS(=O)(=O)Nc1ccc(C(=O)CC2(O)C(=O)Nc3ccccc32)cc1 (configuration not stated) | inactive
CCOC(=O)C1CCCN(C(=O)c2ccc(CS(=O)(=O)c3ccc(Br)cc3)o2)C1 (configuration not stated) | inactive
COc1ccc(S(=O)(=O)Cc2ccc(C(=O)NC(C)C)o2)cc1 | inactive
CCOC(=O)CSc1nnc(CNC(=O)c2cccs2)n1CCc1ccccc1 | inactive
Cc1ccc(SCC2=NNC(=O)C2)cc1 | inactive
COc1ccccc1N(CC(O)CN1C(=O)NC(C)(C)C1=O)S(=O)(=O)c1ccc(C)cc1 (configuration not stated) | inactive
CN(C)/C=N/NC(=O)c1ccccc1Cl | inactive
Cc1nn(Cc2ccccc2)c(C)c1/C=N/NC(=O)c1ccccc1O | inactive
Cc1nc2ccc(S(=O)(=O)N(C)CC(=O)N3CCc4ccccc43)cc2s1 | inactive
COC(=O)[C@@]1(Cc2ccc(OC)cc2)[C@H]2c3cc(C(=O)N(C)C)n(C[C@H](O)CO)c3C[C@H]2CN1C(=O)c1ccccc1 | inactive
CCOC(=O)c1sc2ncnc(N3CCN(C(=O)OCC)CC3)c2c1C | inactive
COc1ccc(-c2nc(CS(=O)CC(=O)NCc3ccco3)c(C)o2)cc1 (configuration not stated) | inactive
CCCCC(O)(CCCC)C(=O)N/N=C(\C)c1ccc(Cl)cc1 | inactive
